Vif-APOBEC3F blk: qHTS for Inhibitors of Vif-A3F Interactions: qHTS | HeLa A3F-eYFP + Vif (tagged APOBEC3F with the HIV-1 protein that degrades it), YFP fluorescence increase | 390,000 compounds, 0.2% hits | AID 602313, 2012 | Potency, µM (top dose mostly 46.1 µM), inactives show top-dose activity, negative = active; further: potency means the concentration at half of the fitted maximal effect; % of control where 0% means no effect; nearly all actives have a fitted effect of over 65% in size
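HeLa cells stably expressing A3F-eYFP plus Vif, plated and incubated overnight at 37 deg C, then exposed to compounds overnight at 37 deg C. Blocked degradation read as raised yellow fluorescence (Ex 488/Em 500-530).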
TSHR antagonist: Antagonists of the Thyroid Stimulating Hormone Receptor: HTS campaign. Thyrotropin receptor (Homo sapiens), P16473. TSHR-expressing cells, TSH-stimulated cAMP HTRF, 2 h; stronger effect = lower value. activity change, negative = inhibition, % at 11.5 µM. 330,000 compounds, 0.2% hits. AID 504810, 2011;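 active means activity change below a set negative limit, meaning inhibition stronger than a set level, cut at about -70% in these data; inconclusive means activity change between two set negative limits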; further: on the % scale 0 is the no-effect control and ±100 the full control effect
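Antagonism was scored as loss of TSH-driven cAMP in TSHR cells, stimulated with 4nM TSH (EC80) for 2 hours at 37 deg C and detected by homogeneous HTRF competition immunoassay.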
PLK1 PBD inh: qHTS for Inhibitors of PLK1-PDB (polo-like kinase 1 - polo-box domain): Primary Screen; Potency, µM, for inactives: max response, negative = inhibition, most hits filed as inhibitors; Plk1 PBD binding of FITC phosphopeptide, fluorescence polarization; AID 720504, 2013; 360,000 compounds, 2.8% hits; Serine/threonine-protein kinase PLK1 (Homo sapiens), P53350; further: potency means the concentration at half of the fitted maximal effect; series mostly up to about 57 µM; on the % scale 0 is the no-effect control and ±100 the full control effect; nearly all actives have a fitted effect of over 65% in size
Target sequence (P53350 whole entry, looked up, the tested form may be a part): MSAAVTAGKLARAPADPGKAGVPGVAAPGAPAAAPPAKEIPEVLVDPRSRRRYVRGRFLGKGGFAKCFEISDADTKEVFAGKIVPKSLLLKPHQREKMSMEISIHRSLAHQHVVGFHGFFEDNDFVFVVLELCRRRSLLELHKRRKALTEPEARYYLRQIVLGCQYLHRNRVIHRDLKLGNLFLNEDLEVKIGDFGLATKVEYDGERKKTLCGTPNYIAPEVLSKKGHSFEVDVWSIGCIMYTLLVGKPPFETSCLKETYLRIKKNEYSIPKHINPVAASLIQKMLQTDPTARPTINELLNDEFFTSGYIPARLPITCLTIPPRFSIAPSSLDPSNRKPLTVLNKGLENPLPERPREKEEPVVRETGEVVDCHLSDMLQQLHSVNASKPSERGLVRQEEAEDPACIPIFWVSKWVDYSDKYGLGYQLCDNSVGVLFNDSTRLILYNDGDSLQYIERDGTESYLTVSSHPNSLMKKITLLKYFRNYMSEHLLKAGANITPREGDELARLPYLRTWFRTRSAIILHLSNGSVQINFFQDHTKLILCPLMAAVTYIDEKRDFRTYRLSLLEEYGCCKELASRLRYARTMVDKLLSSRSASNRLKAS
Vif-A3G inh: qHTS for Inhibitors of Vif-A3G Interactions: qHTS; AID 602310, 2012; HeLa A3G-eYFP + Vif (tagged APOBEC3G with the HIV-1 protein that degrades it), YFP fluorescence, overnight; DNA dC->dU-editing enzyme APOBEC-3G (Homo sapiens), Q9HC16; 410,000 compounds, 0.076% hits; Potency, µM (doses to about 46.1 µM), for the others: at the top dose activity, negative = active, actives largely listed as inhibitors; further: potency means the concentration at half of the fitted maximal effect; on the % scale 0 is the no-effect control and ±100 the full control effect; nearly all actives have a fitted effect of over 60% in size
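HeLa cells stably expressing Vif and C-terminally eYFP-tagged A3G, seeded overnight at 37 deg C, then exposed to compound by pintool overnight at 37 deg C. Rise in yellow fluorescence (Ex 488/Em 500-530, Acumen) marks blocked Vif-driven A3G degradation.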
VDR inhibitor: Inhibitors of the vitamin D receptor (VDR): qHTS; Vitamin D3 receptor (Homo sapiens), P11473; VDR-SRC2-3 peptide fluorescence polarization, 2 h; Potency, µM, for the others: max response, negative = inhibition, usual class: inhibitors; 400,000 compounds, 0.93% hits; AID 504847, 2011; further: potency means the concentration at half of the fitted maximal effect; on the % scale 0 is the no-effect control and ±100 the full control effect
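The screen uses fluorescence polarization to detect compounds that interfere with recruitment of the SRC2-3 coactivator peptide to VDR; plates are read after 2 h at room temperature.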
* hit, by the source's call; ? = inconclusive; nt = no result given. Rows were chosen to be rich in hits. Some 3.1% of all compounds tested hit in one or more screens of this group. Unless noted, the call rests on the fitted dose curve; in most records, active means well fitted curve in the direction sought with a large enough effect; inconclusive means small, poorly fitted or top-dose-only effect, or another doubt; inactive means no such curve, though single readings can be large; an effect the other way counts as inactive or inconclusive.

SMILES	Vif-APOBEC3F blk	TSHR antagonist	PLK1 PBD inh	Vif-A3G inh	VDR inhibitor
COc1ccccc1NS(=O)(=O)c1cc(NC(=O)C(C)C)ccc1N1CCCCC1	-14.0%	1.6	11.9µM*	1.4%	79.4µM*
COc1ccc(CNC(=O)c2ccc3c(c2)CCN3S(=O)(=O)c2ccc(Cl)cc2)cc1	-5.6%	nt	nt	4.6%	2.7%
CN(C(=O)CSc1nc2ccccc2o1)C1CCS(=O)(=O)C1 (stereo not drawn)	8.8%	14.5	-12.3%	-3.9%	-9.5%
O=C(c1ccco1)N1CCC2(CCCN(C(c3ccccc3)c3ccccc3)C2)CC1	nt	nt	nt	nt	35.5µM*
Cc1cc(Nc2cccc(C(F)(F)F)c2)nc2ccc(NC(=O)Cc3ccc(Cl)cc3)cc12	-21.9%	nt	nt	-8.5%	8.7%
Cc1cccc(CN2C(=O)CCSc3ccc(Cl)cc32)c1	4.4%	0.8	26.7µM*	-1.5%	-17.3%
Cc1onc(-c2c(F)cccc2Cl)c1C(=O)OCc1cnc(Cl)s1	-1.5%	-13.5	2.2%	0.0%	-8.5%
CCOC(=O)C1=C(C)OC(=Cc2ccccc2)C1=O	-11.4%	nt	-18.5%	2.8%	nt
CCCN1C(=O)/C(=C\C=C2\N(CC)c3ccccc3C2(C)C)SC1=S	3.55µM*	1.2	?	?	8.6%
CC(=O)c1cccc(NC(=O)c2noc3c2CSc2ccccc2-3)c1	-8.0%	nt	nt	-7.5%	8.9%
CCn1c2ccccc2c2cc(/C=C3/C=Cc4ccccc43)ccc21	nt	nt	nt	-23.2%	nt
CCCN1CNc2c(c(=O)[nH]c(=S)n2CCc2cccs2)C1	nt	nt	nt	nt	-11.7%
NC(=O)c1cc2ccccc2o/c1=N/NC(=O)c1cccc(Cl)c1	1.3%	-78.5*	-3.0%	2.0%	23.2%
Cc1[nH]c2ccccc2c1C(c1ccccn1)N1CCC(C(N)=O)CC1 (stereo not drawn)	-5.4%	nt	6.7µM*	-12.2%	?
CCS(=O)(=O)c1ccc2oc(Nc3cc(C)cc(C)c3)nc2c1	-2.8%	19.0	-5.3%	-4.0%	0.0%
Fc1ccc(NC(=S)NCCc2ccc(Cl)cc2)cc1	-6.2%	-5.4	-16.3%	1.4%	-11.8%
COc1cc2ccnc(Cc3cccc(OC)c3OC)c2cc1OC	4.9%	-17.6	26.7µM*	-4.9%	-13.7%
O=Cc1s/c(=N\S(=O)(=O)c2ccccc2)n(CCCCl)c1Cl	28.2µM*	-70.1*	4.74µM*	?	22.4µM*
Cc1cc(C)n2c(SCC(=O)NCc3ccc4c(c3)OCO4)nnc2n1	-8.8%	-5.4	23.8µM*	2.3%	?
COc1ccc(Cl)cc1C(=O)NCc1nc(-c2cccc(C)c2)no1	-0.6%	nt	nt	0.5%	6.3%
COCCNC(=S)N1CCN(c2nc(-c3ccc(Cl)cc3)cs2)CC1	9.2%	-7.5	23.8µM*	3.1%	-13.0%
Cc1ccccc1-c1cncnc1Nc1ccc(F)cc1	nt	nt	nt	nt	-9.8%
O=C(O)/C(=C\c1ccc(-c2ccccc2[N+](=O)[O-])o1)c1ccccc1	-0.8%	-6.2	37.7µM*	-8.7%	-25.7%
N#Cc1c(C(F)(F)F)cc(=O)n2c1[nH]c1ccccc12	-28.1%	-49.5	21.2µM*	-6.5%	-25.4%
C=C1NN(CC2CC2)C(=O)N1c1ccc(OCc2ccccc2)cc1	nt	nt	nt	3.6%	nt
c1nc(SSc2ncc3n[nH]nc3n2)nc2n[nH]nc12	nt	nt	nt	-1.7%	nt

High-throughput results (PubChem)
